An excerpt weighted towards active compounds, which were near 4.5% of everything screened.
tim10-1 inh = growth inhibitors of tim10-1 mutant yeast | S. cerevisiae tim10-1 ts strain growth, BacTiter-Glo, 24 h | AID 463190 | 330,000 tested, 2.2% active | inhibition, % at 20 µM;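 active = inhibition of at least 40%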;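 also: mutant grown at 25 °C; 0% = DMSO wells with yeast and 100% = wells holding no yeast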
SKKanGAS inh = inhibitors of SKKanGAS S. pyogenes growth in kanamycin (SK-promoter or general growth effect). BacTiter-Glo, 6 h. inhibition, % at 7.5 µM. 300,000 tested, 1.3% active. AID 1662;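 active = mean replicate score, as percent of positive control median, at least 50; inconclusive = mean below 50 but one replicate at or above 50; inactive = mean and every replicate below 50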;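 also: strain carries kanamycin resistance gene driven by streptokinase promoter and grows in 40 µg/ml kanamycin; loss of luminescence reflects streptokinase promoter inhibition or plain growth inhibition; 0% = median of DMSO wells and 100% = positive control at its reference dose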
PfHsp90 set2 = reduces growth (ATP signal) of yeast expressing P. falciparum Hsp90 | S. cerevisiae expressing PfHsp90, BacTiter-Glo ATP, 48 h; yeast lacking PDR1 and PDR3 efflux regulators | inhibition, % at 9.4 µM | 310,000 tested, 0.32% active;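 active = every replicate shows inhibition above about 80%, whatever the replicate mean, limit read from the data; inconclusive = mean inhibition reaches the set limit but some replicate falls short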;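 also: 0% = DMSO neutral controls and 100% = 20 µM radicicol positive controls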
NLRP3 yeast inh = blocks the NALP3 inflammasome reconstituted in yeast. AID 2825. 330,000 tested, 0.39% active. inhibition, % at 10 µM. Yeast reconstituted NLRP3/ASC/caspase-1, beta-gal luminescence, 24 h;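 active = inhibition of 50% or more; inactive = inhibition below 50%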;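 also: plate controls were induced DMSO wells for no effect and uninduced yeast grown without galactose for full effect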
tim23-1 inh = inhibits growth of tim23-1 mutant yeast; 330,000 tested, 1.3% active; inhibition, % at 20 µM; S. cerevisiae tim23-1 growth, BacTiter-Glo luminescence, 24 h;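 active = growth inhibition of the mutant yeast at or above 50%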;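 also: temperature-sensitive mutant grown at 25 °C; plate controls were DMSO-treated mutant yeast for no effect and medium wells lacking yeast for full effect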
TIM10 inh = inhibits growth of TIM10 yeast strain. AID 463195. inhibition, % at 10 µM. 330,000 tested, 1.4% active. S. cerevisiae TIM10 strain growth, BacTiter-Glo luminescence, 24 h;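 active = inhibition of 40% or more at the single tested concentration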;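 also: wild-type TIM10 isogenic control strain grown at permissive 25 °C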
tim23-1 confirm = confirmation of tim23-1 mutant yeast growth inhibitors | shares compounds with tim23-1 inh | inhibition, % at 20 µM | AID 463218 | 4,400 tested, 83% active | S. cerevisiae tim23-1 growth, BacTiter-Glo luminescence, 24 h;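 active = inhibition above about 39% in either of two replicate wells at 20 µM, limit read from the data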;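 also: temperature-sensitive tim23-1 mutant grown at 25 °C; 0% = DMSO wells with yeast and 100% = medium wells without yeast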
* = called active by the depositor; ? = inconclusive; / = not tested or not shown.

SMILES | tim10-1 inh | SKKanGAS inh | PfHsp90 set2 | NLRP3 yeast inh | tim23-1 inh | TIM10 inh | tim23-1 confirm
COc1ccc(C(C[N+](=O)[O-])c2c(-c3ccccc3)cc3ccccn23)cc1 (configuration not stated) | 40 | -1 | / | 1 | 63* | 38 | 78*
Cc1cc(C(F)F)n2nc(C(=O)Nc3ccc(F)cc3F)nc2n1 | -8 | 4 | 10 | 3 | 8 | 5 | /
O=C(NC(=S)NCc1ccccc1)c1ccc(Br)o1 | 29 | 1 | 11 | 37 | 61* | 9 | 26
Cc1ccc(Sc2ccc(CO)cc2[N+](=O)[O-])cc1 | 32 | -4 | -4 | 20 | 53* | 30 | 52*
CC(C)(C)C(=O)N1CCN(c2ccnc3cc(Cl)ccc23)CC1 | -3 | -17 | -14 | 20 | 12 | 3 | /
COc1ccc(CCn2c(C)ccc2C)cc1OC | 18 | 1 | / | 19 | 8 | -5 | /
Cc1ccc(-n2c(C)csc2=N)cc1 | 20 | 3 | -2 | 5 | 12 | 1 | /
COc1cc(/C=C(\C#N)C(=O)N2CCc3ccccc32)ccc1O | 30 | -8 | 3 | -21 | 55* | 13 | 60*
COc1ccc(NC(=O)/C=C/c2cccc(Br)c2)cn1 | -56 | -2 | -4 | 21 | 87* | 13 | 24
CC1(C)O[C@@H]2C[C@H]3[C@@H]4CCC5=CC(=O)CC[C@]5(C)[C@@]4(F)[C@@H](O)C[C@]3(C)[C@]2(C(=O)CCl)O1 | 12 | / | 3 | -5 | 20 | 2 | /
O=C(Nc1cccc(-c2ccc(N3CCCCC3)nn2)c1)c1ccc(Br)o1 | 37 | 44 | -23 | 17 | 54* | 19 | 59*
Cc1ccc(/C=N/NC(=O)c2ccncc2)s1 | -9 | -2 | -8 | -3 | 3 | -15 | /
O=C1c2ccccc2NC(c2ccc(Cl)cc2Cl)N1Cc1ccccc1 (configuration not stated) | 23 | 39 | / | 13 | 35 | 20 | /
COc1c(Cl)cccc1-c1cn2ccccc2n1 | 6 | 20 | 30 | 41 | 55* | 20 | 34
Cc1nc(-c2cccc(NC(=O)c3cccs3)c2)cs1 | -3 | -6 | 2 | 30 | 33 | 15 | /
CC(=O)n1cc(Nc2ccc([N+](=O)[O-])cc2)c2ccccc21 | 4 | 27 | -6 | 7 | -19 | -20 | /
CCc1ccc(N(CC(=O)NC2CC2)S(=O)(=O)c2ccc(C)cc2)cc1 | 5 | ? | 8 | 15 | -7 | 0 | /
CCOC(=O)CNC(=O)c1sc2ncnc(N3CCc4ccccc4C3)c2c1C | 35 | -6 | -5 | -3 | 51* | 27 | 36
S=C(NCCCN1CCOCC1)N1CCN(c2nc(-c3ccc(Cl)cc3)cs2)CC1 | 17 | -20 | 12 | 8 | 27 | 30 | /
CC(C)CN(C(=O)c1ccc2c(c1)OCCO2)c1c(N)n(Cc2ccccc2)c(=O)[nH]c1=O | 28 | 1 | / | 7 | 52* | 17 | 55*
CCC(=O)Nc1cccc(C2=NN(c3ccccc3)C(c3ccc(OC)cc3)C2)c1 (configuration not stated) | 8 | 12 | -42 | -5 | 51* | 13 | 30
CC(=O)Nc1ccc(-c2c(C)cc3oc(=O)cc(-c4ccccc4)c3c2C)cc1 | 28 | / | -61 | / | 50* | 3 | 33
COc1ccc(-c2sc3cc(OC)c(OC)cc3c2C#CC2(O)CCCCC2)cc1 | 24 | / | -9 | 7 | 34 | 7 | /
COc1ccc(C2/C=C\CN(CC(C)C)CC(=O)N2Cc2cccc(F)c2)cc1 (configuration not stated) | 20 | / | -12 | / | 50* | 10 | 39*
Cn1cncc1C#Cc1c(C=O)n(C)c2ccccc12 | 37 | / | 18 | 25 | 67* | 39 | 62*
O=C(N/N=C/c1cccc(OCc2ccccc2)c1)c1cccs1 | -7 | -7 | 12 | 5 | 55* | -7 | 42*
Cc1nc(Nc2ccc3c(c2)OCCO3)c2c(C)c(C)sc2n1 | 10 | 21 | -22 | 25 | 55* | 24 | 49*

Screens (PubChem)
